Compounds with a hit are over-represented: about 3% of the library has one in this group of screens.
Rv3671c inh: inhibits the M. tuberculosis serine protease Rv3671c. 0.048% of 320,000 active. inhibition, % at 5.96 µM. P9WHR9. AID 2606; in the data active means inhibition above about 38%;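 further: extracellular domain of Rv3671c used as enzyme; 0% = enzyme with DMSO and 100% = no enzyme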
GDH-TPI counter-1: GDH-TPI coupled enzyme inhibition counter-screen; GDH-TPI coupled enzyme counterscreen, NADH absorbance; AID 588335; inhibition, % at 4.8 µM; 1.2% of 360,000 active; in the data active means inhibition above about 30%;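 further: 0% = DMSO wells and 100% = wells lacking the enzyme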
FBA Mtb inh: inhibitors of M. tuberculosis fructose-bisphosphate aldolase; 2.3% of 360,000 active; inhibition, % at 1 µM; P9WQA3; purified M. tuberculosis FBA, fluorescence read-out;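 further: 0% = vehicle and 100% = reference inhibitor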
Target sequence (P9WQA3 whole entry, looked up): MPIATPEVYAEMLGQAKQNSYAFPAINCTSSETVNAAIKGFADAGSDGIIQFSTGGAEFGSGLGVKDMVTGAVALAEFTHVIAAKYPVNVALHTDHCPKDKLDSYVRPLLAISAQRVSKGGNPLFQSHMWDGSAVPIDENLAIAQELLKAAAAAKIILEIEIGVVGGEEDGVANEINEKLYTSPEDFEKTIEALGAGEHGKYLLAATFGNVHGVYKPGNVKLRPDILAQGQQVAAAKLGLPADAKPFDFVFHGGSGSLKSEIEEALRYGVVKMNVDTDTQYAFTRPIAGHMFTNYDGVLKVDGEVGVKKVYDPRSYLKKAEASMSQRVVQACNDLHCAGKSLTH
Mtb BioA inh: BioA (M. tuberculosis) enzyme inhibition; AID 602481; 0.096% of 360,000 active; purified M. tuberculosis BioA enzyme, plate reader; inhibition, % at 9.99 µM; in the data active means inhibition above about 40%
FadD28 binding: M. tuberculosis FadD28 bisubstrate binding inhibition; inhibition, % at 12.5 µM; FadD28 bisubstrate probe binding, fluorescence polarization; 0.22% of 360,000 active; in the data active means inhibition above about 8.5%, passing the limit was not always enough
Mtb FBA confirm: confirmation of M. tuberculosis fructose-bisphosphate aldolase inhibitors | purified M. tuberculosis FBA, fluorescence read-out | 78% of 5,600 active | inhibition, % at 1 µM | shares compounds with FBA Mtb inh;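 further: 0% = vehicle wells and 100% = reference inhibitor wells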
GDH-TPI counter-2: GDH-TPI inhibition counter-screen for FBA inhibitors. inhibition, % at 1 µM. 81% of 5,600 active. shares compounds with FBA Mtb inh. AID 652141. GDH-TPI coupled enzyme counterscreen, fluorescence; in the data active means inhibition above about 10%
GDH-TPI dose: inhibits GDH-TPI coupling enzymes in dose response; IC50, µM; 79% of 170 active; GDH-TPI coupled enzyme assay, fluorescence, artifact counterscreen; AID 652145; shares compounds with FBA Mtb inh; call rule not given here
Active calls of the source: *; · = not tested or not shown; + = active, no number. Unless noted, no stated cut-off is given here; in the data, active means inhibition above about 27%; inactive means the rest.

SMILES | Rv3671c inh | GDH-TPI counter-1 | FBA Mtb inh | Mtb BioA inh | FadD28 binding | Mtb FBA confirm | GDH-TPI counter-2 | others
C[C@@H]1CCCCO[C@@H](CN(C)C(=O)C2CCCCC2)[C@H](C)CN([C@H](C)CO)C(=O)c2cc(NC(=O)C3CCCCC3)ccc2O1 | · | · | · | 3.2 | · | · | ·
COc1ccc(C2C3=C(CCCC3=O)Nc3c(-c4ccccc4)c(C)nn32)cc1 (stereo unspecified) | -2.3 | 45.2* | 97.0* | 0.4 | 0.7 | 168.6* | 135.2*
CCOC(=O)Cn1c2ccccc2n2nc(CCC(=O)O)c(=O)nc12 | -5.6 | 1.9 | 57.6* | -0.8 | 0.3 | -2.2 | -2.9
O=C(c1cc(-c2cccc(Br)c2)nc2ccccc12)N1CCCC1 | 7.5 | 5.6 | 4.7 | -1.9 | -3.8 | · | ·
CO[C@@H]1CN(C)C(=O)c2cc(NC(C)=O)ccc2OC[C@@H](C)N(CCC(F)(F)F)C[C@@H]1C | · | · | · | -1.6 | · | · | ·
COCC(=O)N1C[C@@H](C)[C@H](OC)CN(C)C(=O)c2cc(NC(=O)Nc3ccccc3)ccc2OC[C@H]1C | · | · | · | 1.3 | · | · | ·
COc1ccc(S(=O)(=O)Nc2ccc3c(c2)CC(=O)N([C@H](C)CO)C[C@H](C)[C@@H](CN(C)Cc2ccccc2)O3)cc1 | · | · | · | 0.5 | · | · | ·
O=C(Nc1ccc2ccccc2c1)N1CCN(c2ncccc2C(F)(F)F)CC1 | -8.0 | -2.5 | 36.5* | 0.1 | 0.8 | -9.2 | -5.4
CC(C)(CO)NS(=O)(=O)c1ccc2c(c1)oc(=O)c1cc(S(=O)(=O)NC(C)(C)CO)ccc12 | 3.6 | 9.1 | 81.0* | -3.4 | 0.5 | 4.6 | -10.0
O=c1oc2ccc3ccccc3c2cc1-c1nnc(-c2cccs2)o1 | -1.3 | 5.4 | 30.3* | -2.1 | -0.9 | 114.5* | 84.3*
O=c1oc2ccccc2cc1-c1cn2cccnc2n1 | -21.7 | 45.5* | 29.4* | -0.2 | -1.8 | + | 196.4*
C[C@H]1CCCCO[C@H](CN(C)C(=O)CCCN(C)C)[C@@H](C)CN([C@@H](C)CO)C(=O)c2cc(N(C)C)ccc2O1 | · | · | · | -0.7 | · | · | ·
Cc1c(C)c2c(OCC(=O)N3CCC(C(=O)NCC(C)C)CC3)cc3c(c2oc1=O)CCC(C)(C)O3 | -9.6 | 7.8 | 51.2* | -1.4 | -1.9 | -3.9 | -0.2
Cc1cc(C)nc(Sc2ncnc3sc4c(c23)CCC4)n1 | 2.5 | 4.6 | 48.5* | -3.5 | -0.2 | 1.8 | 1.3
COc1ccccc1N1C(=O)c2ccccc2NC1c1ccc(O)cc1 (stereo unspecified) | 2.5 | -7.3 | 41.9* | 13.1 | -3.1 | 52.1* | 44.8*
CC[C@@H](C)[C@H](NC(=O)Cc1c(C)c2c(cc(C)c3c(C)coc32)oc1=O)C(=O)O | · | 8.2 | 63.7* | -1.2 | -0.3 | 112.3* | 94.0*
O=C(NCc1ccccn1)c1cc(-c2ccc(-c3ccccc3)cc2)nc2ccccc12 | -45.3 | 16.3 | 36.9* | · | -4.4 | 20.2 | 14.7*
Cc1cc(OCC(=O)NCCCN2CCCC2=O)c2c(C)c(C)c(=O)oc2c1 | 1.6 | 0.4 | 80.0* | 3.6 | -4.8 | + | +
CCc1cc(=O)oc2cc(C)cc(OC(C)C(=O)NCc3ccncc3)c12 (stereo unspecified) | 1.2 | 3.5 | 84.1* | 0.2 | -2.3 | 0.4 | -4.9
COCC#Cc1ccc2c(c1)O[C@H](CN(C)C(=O)NC(C)C)[C@@H](C)CN([C@H](C)CO)S2(=O)=O | · | · | · | -1.5 | · | · | ·
C[C@@H](O)C#Cc1ccc2c(c1)O[C@H](CN(C)C(=O)CC1CC1)[C@@H](C)CN([C@@H](C)CO)S2(=O)=O | · | · | · | -1.7 | · | · | ·
CCOC(=O)c1[nH]c2cc3c(cc2c1NC(=O)CN1CCCC1)OCO3 | 8.1 | 16.1 | 72.7* | · | -3.2 | 76.3* | 49.2*
Nc1ncc2c(n1)-c1ccccc1CC2 | 12.3 | 19.2 | 63.6* | 0.6 | -0.3 | 17.2 | 9.3
COCCCNc1nc2ccccc2nc1NS(=O)(=O)c1ccc(OC)cc1 | 0.1 | 25.0 | 29.9* | 1.0 | -0.8 | 70.5* | 65.0*
CCOC(=O)c1c(NC(=O)Cn2nnc(-c3ccccc3Cl)n2)sc(C)c1C | 3.9 | 9.8 | 109.5* | -0.1 | -1.8 | 0.4 | -5.3
SMILES | Rv3671c inh | GDH-TPI counter-1 | FBA Mtb inh | Mtb BioA inh | FadD28 binding | Mtb FBA confirm | GDH-TPI counter-2 | others
COC(=O)C1=C(C)NC2=C(C(=O)CCC2)C1c1cn(Cc2ccc(Br)cc2)nc1-c1ccccc1 (stereo unspecified) | -9.1 | 9.7 | 27.8* | -0.8 | -2.0 | 41.4* | 29.8*
COc1ccc(-c2ccc3c(c2)CN(C(=O)NC2CCCCC2)Cc2cnnn2-3)cc1 | · | · | 86.4* | 3.2 | -0.4 | 52.3* | 41.3*
COc1cc(C2/C(=C(\O)c3ccc4c(c3)OCCO4)C(=O)C(=O)N2CCN2CCOCC2)cc(OC)c1OC (stereo unspecified) | · | 9.7 | 1.8 | -1.0 | -1.6 | · | ·
COCCOC(=O)C1=C(C)NC(=O)NC1c1c(Cl)nc2c(C)cccn2c1=O (stereo unspecified) | -3.5 | · | · | · | · | · | ·
COc1ccc(N2C(=O)/C(=C/N(C)C)NC2=S)cc1 | -3.8 | 17.7 | -3.8 | -0.4 | -0.8 | · | ·
c1ccc(-c2ccc3ccccc3n2)cc1 | -11.7 | 6.9 | -0.3 | -1.0 | 0.6 | · | ·
Cc1nc2c(C)cccn2c(=O)c1NC(=O)c1ccco1 | 0.8 | 14.1 | -0.7 | · | -4.5 | · | ·
O=C(C[C@H]1CC[C@@H]2[C@H](COC[C@H](O)CN2C(=O)c2cccnc2)O1)NCc1ccc(Cl)cc1 | · | · | · | 0.0 | · | · | ·
CC(=O)NC(Cc1ccccc1)C(=O)N1CCN(C(=O)c2ccco2)CC1 (stereo unspecified) | -1.0 | 2.6 | 0.6 | · | -1.1 | · | ·
Cc1cc(N2CCOCC2)nc2ccc(NC(=O)CCC(=O)N3CCCCC3)cc12 | -1.6 | -1.3 | 36.9* | 1.0 | 1.4 | 43.8* | 32.9*
CC(C)(C)C(=O)Nc1cccc(-c2nc3ccccc3[nH]2)c1 | -7.1 | -9.7 | 10.0 | 3.8 | -6.3 | · | ·
C[C@H](NC(=O)C[C@H]1CC[C@@H](NC(=O)CN2CCOCC2)[C@@H](CO)O1)c1ccccc1 | · | · | · | -0.3 | · | · | ·
CCn1nc2cc(C(=O)NCCc3cccs3)ccc2c1OC | -1.3 | 3.6 | 40.7* | -0.4 | 0.6 | + | 196.3*
C[C@@H]1CN([C@@H](C)CO)C(=O)c2cc(-c3ccc(C(=O)N(C)C)cc3)cnc2O[C@H]1CN(C)C(=O)CN(C)C | · | · | · | 0.9 | · | · | ·
Cn1nnnc1SCC(=O)Nc1nn(-c2ccccc2)nc1C(N)=O | -5.7 | 2.5 | 27.8* | · | -1.0 | 132.0* | 89.1*
O=C(CNc1ccccc1)N/N=C/c1ccc2c(c1)OCO2 | 3.3 | 11.3 | -2.4 | · | 0.1 | · | ·
Cc1ccc(S(=O)(=O)N[C@H]2CC[C@@H](CCNC(=O)C3CCCCC3)O[C@H]2CO)cc1 | · | · | · | -1.5 | · | · | ·

High-throughput results as filed in PubChem.
